Consider 6 compounds from PubChem BioAssay (NCATS).

For assay [1], the target named is Lysosomal acid glucosylceramidase (Homo sapiens) (UniProt P04062). The assay is described as follows: Glucocerebrosidase-p2 (AID 348; in the data active means potency below about 10 µM; further: potency means the concentration at half of the fitted maximal effect). The settings on record: purified GBA, blue fluorogenic substrate, 40 min. An outline of the steps: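 Normal human glucocerebrosidase (0.2 nM) with blue fluorogenic substrate (80 uM final) in citrate/phosphate pH 5.9 with 10mM sodium taurocholate, 0.01% tween-20; 40 min RT, NaOH/glycine stop; fluorescence Ex 365/Em 440; AC50 from a titration from 0.6 nM upwards.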

Assay [2] can be described thus: AP1 Signaling Pathway (AID 357; active means well fitted curve in either direction with a large enough effect, not every such curve was filed as active;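 further: ME-180 reporter cells stimulated with EGF at its EC50 level; on the % scale 0 is the no-effect control and ±100 the full control effect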). The settings on record: ME-180 AP-1-bla reporter, EGF-induced, beta-lactamase ratio, 5 h; at 7.69 µM (top of the series) unless noted. An outline of the steps:
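A ratiometric CCF4 readout (405 nm excitation; 460 and 530 nm emission) quantified AP-1-driven beta-lactamase in ME-180 cells after 5 h with compound and EC50 EGF; AC50 values were derived for activators and inhibitors.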

For assay [3], the target named is Cytochrome P450 1A2 (Homo sapiens) (UniProt P05177). The assay is described as follows: p450-cyp1a2 (AID 410; calls by dose curve; further: potency means the concentration at half of the fitted maximal effect;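 on activity change, negative = inhibition: -100% = full effect of reference inhibitor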). As to conditions: recombinant CYP1A2, luciferin-ME demethylation, luminescence; series mostly up to 57 µM. The procedure, abridged: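 Luminescent demethylation readout: Luciferin-ME (100uM, equal to Km) turned over by 20nM CYP1A2 for 60 min at room temperature after NADPH regeneration addition, following 10 min compound preincubation. Normalization used 57 uM furafylline as full inhibition.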

Assay [4] is described as follows: Stat Signaling Pathway (AID 446; active means well fitted curve in either direction with a large enough effect, not every such curve was filed as active;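 further: ME-180 cervical cancer cells given 40 pM IL-6 alongside compound; SIE-controlled beta-lactamase reporter measured as 460/530 nm FRET emission ratio; on the % scale 0 is the no-effect control and ±100 the full control effect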). As to conditions: ME-180 (cervical carcinoma) SIE beta-lactamase reporter, IL-6 stimulated, 5 h; at 7.69 µM (top of the series) unless noted. An outline of the steps: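 Compound effects on IL-6-induced STAT reporter activity were measured in ME-180 cells. After overnight culture, cells were co-treated with 40 pM IL-6 for 5 hrs before beta-lactamase substrate loading at room temperature.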

Assay [5] concerns the target Glucocorticoid receptor (Homo sapiens) (UniProt P04150). The assay is described as follows: GR-EFC Redistribution (AID 451; calls by dose curve; further: potency means the concentration at half of the fitted maximal effect). As to conditions: CHO-K1 GR-EFC translocation, beta-gal luminescence, 2 h. An outline of the steps:
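Translocation of GR-ED fusion to nuclear EA restores b-gal, read by luminescence after 1 h room-temperature detection. Engineered CHO-K1 biosensor cells, 1,000/well, exposed 2 h at 37 C to titrations up to 46 uM final.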

The target in assay [6] is Mitogen-activated protein kinase 10 (Mus musculus) (UniProt Q61831). The assay is described as follows: JNK3 AlphaScreen Assay (AID 530; active means well fitted curve in either direction with a large enough effect, not every such curve was filed as active;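 further: kinase came from lysate of stimulated human HepG2 cells; signal reports phosphorylation of biotinylated GST-cJun 1-79 at Ser73 with 10 µM ATP; on the % scale 0 is the no-effect control and ±100 the full control effect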). As to conditions: JNK3 lysate, c-Jun phosphorylation; series mostly up to 57.1 µM. The procedure, abridged: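 qHTS titrations with 15 min compound pre-incubation before adding ATP (10 uM final). Read-out: AlphaScreen of Ser73-phosphorylated biotin-GST-cJun using HepG2 lysate JNK3 activated by IL-1β and TNFα.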

Assay [7] has as its target 3',5'-cyclic-AMP phosphodiesterase 4B (Homo sapiens) (UniProt Q07343). The assay is described as follows: qHTS Assay for Inhibitors of PDE-IV (AID 607; active means well fitted activation curve with a large enough effect in the main read-out, with a control signal flat, not every such curve was filed as active; further: % of control where 0% means no effect). As to conditions: HEK293 ACTOne CNG channel cells, membrane potential fluorescence; series mostly up to 22.9 µM. An outline of the steps: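 ACTOne HEK293 cells carry a modified cAMP-gated CNG channel and express endogenous PDE4; plated 1000 cells/well, compounds up to 22.9 uM final. Membrane-potential dye fluorescence (ex 535/em 590) was read; parental cells received 10 uM forskolin + 100 uM RO 20-1724.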

In assay [8] the target is Cytochrome P450 3A4 (Homo sapiens) (UniProt P08684). The assay is described as follows: qHTS Assay for Inhibitors and Substrates of Cytochrome P450 3A4 (AID 884). Further: nearly all actives have a fitted effect of over 50% in size. Further: potency means the concentration at half of the fitted maximal effect. As to conditions: recombinant CYP3A4, Luciferin-PPXE luminescence; series mostly up to 57.1 µM. An outline of the steps:
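Luminescent readout of luciferin produced by CYP3A4 (20 nM) dealkylation of Luciferin-PPXE, 25 uM (its KM). NADPH-driven reaction ran 60 min at RT after 10 min compound preincubation; data scaled to 57 uM ketoconazole as 100% inhibition.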

For assay [9] the target is unchanged. The experiment in a line: qHTS Assay for Activators of Cytochrome P450 3A4 (AID 885). Further: nearly all actives have a fitted effect of over 65% in size. Further: potency means the concentration at half of the fitted maximal effect. As to conditions: recombinant CYP3A4, Luciferin-PPXE luminescence, 60 min; series mostly up to 57.1 µM. The procedure, abridged: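 CYP3A4 activity: Luciferin-PPXE O-dealkylation, 25uM substrate, 200mM KPO4, RT throughout. Read-out is luciferase luminescence; higher values reflect activation.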

A short description of assay [10]: qHTS Assay for Lipid Storage Modulators (AID 1519; calls by dose curve). The settings on record: Drosophila S3 cells, BODIPY lipid droplet/cell ratio, laser cytometry, cells loaded with oleic acid; for activity change, negative = inhibition: at 57.5 µM (top of the series). The procedure, abridged:
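Cells seeded at 5,000 per well were treated with compounds over a concentration series and loaded with oleic acid (400 uM, as added). Lipid droplet fluorescence (488 nm excitation, 500-530 nm channel) was read by laser-scanning cytometry and normalized to 20 uM Triacsin C.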

Assay [11] concerns the target Cytochrome P450 2D6 (Homo sapiens) (UniProt P10635). The experiment in a line: qHTS Assay for Inhibitors and Substrates of Cytochrome P450 2D6 (AID 891). Further: nearly all actives have a fitted effect of over 60% in size. Further: potency means the concentration at half of the fitted maximal effect. The settings on record: recombinant CYP2D6, luciferin-ME EGE luminescence; series mostly up to 57.1 µM. An outline of the steps: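 Luminescent read-out of luciferin formed by 5 nM human CYP2D6 demethylating 30 uM Luciferin-ME EGE (Km level) over 60 min at room temperature after NADPH regeneration addition. Data normalized to full inhibition by 1.43 uM quinidine.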

For assay [12], the target named is Cytochrome P450 2C19 (Homo sapiens) (UniProt P33261). The assay is described as follows: qHTS Assay for Inhibitors and Substrates of Cytochrome P450 2C19 (AID 899). Further: on the % scale 0 is the no-effect control and ±100 the full control effect; nearly all actives have a fitted effect of over 60% in size. The settings on record: recombinant CYP2C19, luciferin-H EGE luminescence; series mostly up to 57.1 µM. An outline of the steps:
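5nM enzyme + 10uM Luciferin-H EGE (=KM), 50mM KPO4; cpd pin-transferred, 10 min 37C; NADPH regen, 60 min 37C; stopped w/ luciferin detection reagent, 20 min; luminescence. Normalized to 57uM ketoconazole (AC100).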

In assay [13] the target is Glucocorticoid receptor (Homo sapiens) (UniProt P04150). The experiment in a line: GR-GFP Redistribution (AID 450;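 active means compounds whose dose series gives a full or clear partial fitted curve of increased nuclear translocation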; further: potency means the concentration at half of the fitted maximal effect). The settings on record: U2OS GR-GFP nuclear translocation, laser cytometry, 2 h.
Assay [14] is described as follows: Confirmation and Secondary Assay for Modulators of Hemoglobin Beta Chain Splicing at IVS2 654 locus (AID 910).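 Further: HeLa cells stably carrying EGFP split by mutant beta-globin IVS2-654 intron; per-well total GFP intensity by laser scanning cytometry after 2-day treatment; % of control where 0% means no effect.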 The settings on record: HeLa EGFP-654 splicing reporter, GFP fluorescence, 48 h; series mostly up to 38.3 µM. An outline of the steps: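 Readout: per-well total peak green fluorescence (488 nm ex, 500–520 nm em) from objects 5–250 µm, reflecting correct splicing of an EGFP-654 reporter. Compounds were applied for 2 days at 37 °C to overnight-plated HeLa EGFP-654 cells; controls were DMSO and 500 nM IVS2-654 PNA.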

A short description of assay [15]: Confirmation and Secondary Assay for Modulators of Hemoglobin Beta Chain Splicing at IVS2 705 locus (AID 930).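 Further: HeLa cells stably expressing the EGFP-705 splicing reporter; % of control where 0% means no effect.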 The settings on record: HeLa EGFP-705 splicing reporter, GFP fluorescence, 48 h; series mostly up to 38.3 µM. An outline of the steps: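 Assay measures total GFP intensity per well in HeLa EGFP-705 cells after 2 days with compound; mis-splicing normally truncates EGFP, so fluorescence indicates corrected splicing.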

Assay [16] deals with Ubiquitin carboxyl-terminal hydrolase 1 (Homo sapiens) (UniProt O94782). The assay is described as follows: Inhibitors of USP1/UAF1: Pilot qHTS (AID 504865).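 Further: rhodamine fluorescence freed from ubiquitin-rhodamine substrate followed over time; top concentration of the series differs between compounds; on the % scale 0 is the no-effect control and ±100 the full control effect; nearly all actives have a fitted effect of over 35% in size.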 The settings on record: purified USP1/UAF1, Ub-rhodamine cleavage fluorescence; series mostly up to 54.9 µM. The procedure, abridged:
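1nM USP1/UAF1 + cpd, 15 min RT; start w/ Ub-Rho 150nM final; kinetic FL 480/540 nm, 6 reads q60 s. Buffer 50mM HEPES pH 7.8, 0.5mM EDTA, 1mM TCEP, 0.01% Tween-20, 0.1 mg/ml BSA.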

A short description of assay [17]: NFAT Signaling Pathway (AID 444; active means well fitted curve in either direction with a large enough effect, not every such curve was filed as active;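 further: carbachol stimulus at about its EC50 of 1 µM final; on the % scale 0 is the no-effect control and ±100 the full control effect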). The settings on record: Jurkat NFAT-bla M1, carbachol, beta-lactamase ratio, 5 h; at 7.69 µM (top of the series) unless noted. The procedure, abridged: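 Read-out: CCF4 FRET ratio (460 nm/530 nm) after 1 h RT dye loading, used for %activity and AC50 from titration series. Cells: Jurkat NFAT-β-lactamase/M1 line, treated with compound plus 1 uM carbachol for 5 h, 37 °C.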

Where [18] appears, read: measured here: cell count channel max response.
The mark [19] stands for this setting: measured here: lipid channel max response.

Results filed as inconclusive are left out. Activity calls are given as the source filed them. Unless noted, the call rests on the fitted dose curve; in most records, active means well fitted curve in the direction sought with a large enough effect; inconclusive means small, poorly fitted or top-dose-only effect, or another doubt; inactive means no such curve, though single readings can be large; an effect the other way counts as inactive or inconclusive.

Chain of Cytochrome P450 2D6 (Homo sapiens) (P10635 whole entry, looked up): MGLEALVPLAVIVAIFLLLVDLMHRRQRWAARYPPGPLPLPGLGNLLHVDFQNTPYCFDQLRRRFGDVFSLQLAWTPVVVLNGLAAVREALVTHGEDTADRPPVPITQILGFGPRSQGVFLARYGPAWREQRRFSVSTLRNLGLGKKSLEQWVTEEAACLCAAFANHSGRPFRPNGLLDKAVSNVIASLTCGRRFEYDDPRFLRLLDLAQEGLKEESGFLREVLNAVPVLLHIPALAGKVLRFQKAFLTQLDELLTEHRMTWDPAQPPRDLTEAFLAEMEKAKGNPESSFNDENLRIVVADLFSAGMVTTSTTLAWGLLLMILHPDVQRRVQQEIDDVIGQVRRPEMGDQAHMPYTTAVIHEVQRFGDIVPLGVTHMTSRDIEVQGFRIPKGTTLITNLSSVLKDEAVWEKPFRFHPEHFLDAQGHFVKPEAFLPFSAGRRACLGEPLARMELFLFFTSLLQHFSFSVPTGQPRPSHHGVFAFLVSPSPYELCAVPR
Chain of 3',5'-cyclic-AMP phosphodiesterase 4B (Homo sapiens) (Q07343 whole entry, looked up): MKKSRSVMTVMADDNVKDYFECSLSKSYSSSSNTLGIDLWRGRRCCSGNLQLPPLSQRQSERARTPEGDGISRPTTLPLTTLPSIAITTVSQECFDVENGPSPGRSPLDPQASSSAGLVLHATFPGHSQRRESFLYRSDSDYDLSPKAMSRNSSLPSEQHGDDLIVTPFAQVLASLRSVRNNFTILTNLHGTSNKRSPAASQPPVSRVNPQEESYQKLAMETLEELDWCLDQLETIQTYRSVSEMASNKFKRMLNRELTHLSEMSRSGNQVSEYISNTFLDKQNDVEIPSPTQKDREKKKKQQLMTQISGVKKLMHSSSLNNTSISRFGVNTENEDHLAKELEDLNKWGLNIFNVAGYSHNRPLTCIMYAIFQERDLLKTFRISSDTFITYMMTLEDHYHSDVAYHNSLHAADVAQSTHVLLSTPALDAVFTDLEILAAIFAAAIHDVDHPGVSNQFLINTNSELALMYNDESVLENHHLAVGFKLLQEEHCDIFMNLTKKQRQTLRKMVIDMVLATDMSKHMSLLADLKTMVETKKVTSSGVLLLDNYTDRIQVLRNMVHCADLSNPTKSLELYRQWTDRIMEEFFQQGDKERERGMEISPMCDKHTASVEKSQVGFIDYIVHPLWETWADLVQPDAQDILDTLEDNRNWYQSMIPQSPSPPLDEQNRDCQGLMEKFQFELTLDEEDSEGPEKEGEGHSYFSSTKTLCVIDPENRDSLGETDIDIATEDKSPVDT
Chain of Cytochrome P450 1A2 (Homo sapiens) (P05177 whole entry, looked up): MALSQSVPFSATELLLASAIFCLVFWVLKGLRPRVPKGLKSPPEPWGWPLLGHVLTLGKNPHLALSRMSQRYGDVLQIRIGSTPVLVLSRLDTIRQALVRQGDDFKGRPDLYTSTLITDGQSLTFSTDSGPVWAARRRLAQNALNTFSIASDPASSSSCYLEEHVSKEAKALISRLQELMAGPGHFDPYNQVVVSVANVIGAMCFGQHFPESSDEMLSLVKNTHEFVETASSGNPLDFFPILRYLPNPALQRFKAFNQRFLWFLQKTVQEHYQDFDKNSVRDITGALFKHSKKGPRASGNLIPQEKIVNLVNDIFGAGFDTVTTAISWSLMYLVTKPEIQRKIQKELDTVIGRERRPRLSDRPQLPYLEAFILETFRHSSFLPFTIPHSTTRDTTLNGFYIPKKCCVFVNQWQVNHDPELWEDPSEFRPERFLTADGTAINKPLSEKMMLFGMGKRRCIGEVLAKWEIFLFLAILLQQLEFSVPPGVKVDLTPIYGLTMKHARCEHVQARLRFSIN
Chain of Cytochrome P450 3A4 (Homo sapiens) (P08684 whole entry, looked up): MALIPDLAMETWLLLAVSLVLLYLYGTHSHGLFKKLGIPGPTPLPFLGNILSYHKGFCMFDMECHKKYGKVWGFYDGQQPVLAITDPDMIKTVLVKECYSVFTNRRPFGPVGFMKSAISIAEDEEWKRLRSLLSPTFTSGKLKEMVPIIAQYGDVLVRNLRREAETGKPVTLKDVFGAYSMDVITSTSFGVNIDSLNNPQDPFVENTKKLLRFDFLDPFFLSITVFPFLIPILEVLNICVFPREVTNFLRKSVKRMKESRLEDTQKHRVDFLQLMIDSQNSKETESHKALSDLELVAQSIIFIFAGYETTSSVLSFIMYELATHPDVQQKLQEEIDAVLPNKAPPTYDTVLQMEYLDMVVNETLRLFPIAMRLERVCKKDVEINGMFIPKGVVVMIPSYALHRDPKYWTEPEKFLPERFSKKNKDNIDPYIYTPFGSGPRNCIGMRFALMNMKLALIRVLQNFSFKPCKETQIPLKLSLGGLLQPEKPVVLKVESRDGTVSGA
Chain of Glucocorticoid receptor (Homo sapiens) (P04150 whole entry, looked up, the tested form may be a part): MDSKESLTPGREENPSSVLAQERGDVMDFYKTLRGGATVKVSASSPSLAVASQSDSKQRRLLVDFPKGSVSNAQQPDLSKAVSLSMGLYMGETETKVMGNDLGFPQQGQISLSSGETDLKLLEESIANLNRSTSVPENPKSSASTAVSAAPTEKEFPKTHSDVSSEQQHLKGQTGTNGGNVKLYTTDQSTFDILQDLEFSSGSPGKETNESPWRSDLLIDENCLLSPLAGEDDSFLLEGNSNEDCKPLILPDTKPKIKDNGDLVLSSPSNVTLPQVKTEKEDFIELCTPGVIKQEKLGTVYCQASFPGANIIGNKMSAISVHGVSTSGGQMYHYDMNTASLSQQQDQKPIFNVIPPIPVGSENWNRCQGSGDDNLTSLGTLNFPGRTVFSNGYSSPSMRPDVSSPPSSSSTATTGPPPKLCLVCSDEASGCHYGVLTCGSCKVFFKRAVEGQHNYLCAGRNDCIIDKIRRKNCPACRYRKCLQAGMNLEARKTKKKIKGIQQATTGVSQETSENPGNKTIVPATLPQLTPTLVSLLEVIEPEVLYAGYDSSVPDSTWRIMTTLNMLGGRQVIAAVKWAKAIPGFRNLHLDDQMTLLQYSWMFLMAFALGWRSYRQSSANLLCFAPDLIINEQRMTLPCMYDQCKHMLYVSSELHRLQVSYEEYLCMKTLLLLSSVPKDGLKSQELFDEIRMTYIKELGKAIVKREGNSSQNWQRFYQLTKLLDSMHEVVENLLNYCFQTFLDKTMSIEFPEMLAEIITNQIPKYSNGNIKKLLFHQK
Chain of Lysosomal acid glucosylceramidase (Homo sapiens) (P04062 whole entry, looked up): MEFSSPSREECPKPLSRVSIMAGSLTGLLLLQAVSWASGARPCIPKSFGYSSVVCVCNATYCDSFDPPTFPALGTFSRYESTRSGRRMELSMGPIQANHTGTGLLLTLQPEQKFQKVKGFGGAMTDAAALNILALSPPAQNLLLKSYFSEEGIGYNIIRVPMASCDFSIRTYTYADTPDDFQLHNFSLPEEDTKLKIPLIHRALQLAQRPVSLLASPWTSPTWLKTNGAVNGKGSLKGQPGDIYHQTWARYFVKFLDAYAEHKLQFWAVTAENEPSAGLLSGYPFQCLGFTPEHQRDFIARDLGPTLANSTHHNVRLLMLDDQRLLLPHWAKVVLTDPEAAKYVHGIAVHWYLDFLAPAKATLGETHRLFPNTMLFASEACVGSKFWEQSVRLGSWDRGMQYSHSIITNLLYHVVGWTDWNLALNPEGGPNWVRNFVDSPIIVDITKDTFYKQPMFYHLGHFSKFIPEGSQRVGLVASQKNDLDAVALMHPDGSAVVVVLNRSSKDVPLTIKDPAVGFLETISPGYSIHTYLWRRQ
Chain of Ubiquitin carboxyl-terminal hydrolase 1 (Homo sapiens) (O94782 whole entry, looked up): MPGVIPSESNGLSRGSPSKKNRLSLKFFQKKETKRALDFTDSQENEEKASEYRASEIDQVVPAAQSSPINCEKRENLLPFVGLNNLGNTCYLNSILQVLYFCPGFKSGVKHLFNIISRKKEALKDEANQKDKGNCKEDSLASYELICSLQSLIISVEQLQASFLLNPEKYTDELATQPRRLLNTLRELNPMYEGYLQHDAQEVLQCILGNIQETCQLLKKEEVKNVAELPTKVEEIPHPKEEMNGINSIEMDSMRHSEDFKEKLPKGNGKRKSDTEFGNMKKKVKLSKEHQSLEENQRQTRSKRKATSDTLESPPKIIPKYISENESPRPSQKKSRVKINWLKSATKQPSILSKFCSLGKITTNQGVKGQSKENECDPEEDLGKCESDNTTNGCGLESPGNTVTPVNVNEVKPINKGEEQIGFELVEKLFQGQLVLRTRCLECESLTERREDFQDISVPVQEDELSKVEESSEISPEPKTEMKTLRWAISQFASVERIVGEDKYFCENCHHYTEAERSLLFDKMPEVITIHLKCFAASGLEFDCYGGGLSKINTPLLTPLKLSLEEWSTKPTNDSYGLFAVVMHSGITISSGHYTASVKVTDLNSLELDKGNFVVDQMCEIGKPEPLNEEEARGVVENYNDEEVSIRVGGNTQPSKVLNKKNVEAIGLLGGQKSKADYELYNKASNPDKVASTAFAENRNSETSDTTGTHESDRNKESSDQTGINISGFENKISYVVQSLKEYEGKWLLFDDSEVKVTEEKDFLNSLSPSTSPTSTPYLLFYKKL
Chain of Cytochrome P450 2C19 (Homo sapiens) (P33261 whole entry, looked up): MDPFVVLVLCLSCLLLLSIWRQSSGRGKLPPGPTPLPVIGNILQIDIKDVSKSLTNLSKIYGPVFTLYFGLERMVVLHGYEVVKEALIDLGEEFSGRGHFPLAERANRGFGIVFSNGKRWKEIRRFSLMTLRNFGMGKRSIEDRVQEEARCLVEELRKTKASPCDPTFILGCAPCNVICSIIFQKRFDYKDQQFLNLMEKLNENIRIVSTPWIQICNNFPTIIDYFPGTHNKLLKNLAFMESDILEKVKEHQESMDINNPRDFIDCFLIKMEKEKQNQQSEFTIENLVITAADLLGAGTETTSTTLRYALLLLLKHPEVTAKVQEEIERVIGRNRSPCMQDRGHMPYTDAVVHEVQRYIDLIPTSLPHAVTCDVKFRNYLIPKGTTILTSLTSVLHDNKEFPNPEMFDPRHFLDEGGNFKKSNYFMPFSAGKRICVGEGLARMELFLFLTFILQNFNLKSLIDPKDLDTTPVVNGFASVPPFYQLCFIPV

Regarding `O=C(c1cc(C(F)(F)F)cc(C(F)(F)F)c1)N1CCC[C@@]2(CCN(c3ccncc3)C2)C1`, the figures for the Potency in assay [1], in assay [5] and in assay [8] were > 11.4 µM (inactive), > 46 µM (inactive) and 6.31 µM (active), respectively. Besides, the activity change, negative = inhibition is 6.68% (inactive) in [2] and 1.83% (inactive) in assay [10]. The Potency entry in assay [3], in assay [6], in assay [7] and in [9] was “inactive” throughout. Also, the activity, negative = inhibition in assay [4] is 1.59% (inactive). Besides, the max response in [10] (setting [18]) is -11%; in [10] (setting [19]), -5.86%.

Take `COCC(=O)N1CCC2(CC1)CN(Cc1nccs1)C2`: the Potency in assay [1] is > 11.4 µM (inactive); in assay [5], > 46 µM (inactive). Further, the activity change, negative = inhibition in assay [2] was -21.4% (inactive); in assay [10], 3.6% (inactive). In addition, the Potency result in assay [3], in assay [6], in assay [7], in [8], in [11] and in assay [12] was “inactive” throughout. Further, the max response amounted to 4.27% in assay [10] (setting [18]) and 13.5% in [10] (setting [19]).

As for `c1ccc(C(c2ccccc2)N2CC3(CCNCC3)C2)cc1`, the Potency is > 11.4 µM (inactive) in assay [1], 15.8 µM (active) in [3], > 46 µM (inactive) in [5] and 2.51 µM (active) in assay [11]. Besides, the activity change, negative = inhibition in assay [2] was 14% (inactive); in assay [10], 0.527% (inactive). For the same compound, the Potency result in assay [6], in assay [7] and in [8] was “inactive” each time. Further, the max response in assay [10] (setting [18]) is -0.423%; in [10] (setting [19]), 0.5%.

On to `O=C(c1cccc(F)c1)N1CCC2(CC1)CCN(C(c1ccccc1)c1ccccc1)CC2`, for which the Potency in assay [1] was > 11.4 µM (inactive); in assay [3] it was 10 µM (active); in assay [5], > 46 µM (inactive); in assay [9] it was 5.01 µM (active); in assay [11], 3.16 µM (active). The activity change, negative = inhibition was 2.86% (inactive) in assay [2] and 4.65% (inactive) in [10]. In addition, in [4], the activity, negative = inhibition is -6.67% (inactive). For the same compound, the Potency result in [6], in assay [7] and in assay [8] was “inactive” each time. Besides, the max response in assay [10] (setting [18]) stood at 12.8%; in [10] (setting [19]), 19.8%.

As for `CN(C)Cc1ccccc1-c1ccc2ncnc(N(C)Cc3ccco3)c2c1`, the Potency in assay [1] is > 11.4 µM (inactive); in [3], 2 µM (active); in assay [13], > 46 µM (inactive); in [5], > 46 µM (inactive); in [11] it was 2 µM (active). Also, the activity change, negative = inhibition in assay [2] is 3.42% (inactive); in assay [10], 3.94% (inactive). For the same compound, the activity, negative = inhibition in assay [4] was -16.1% (inactive). The Potency entry in assay [6], in assay [9], in assay [14] and in [16] was “inactive” each time. Further, the result in [15] was inactive. The max response in assay [10] (setting [18]) came out at 7.91%; in assay [10] (setting [19]), 12.6%.

Consider `CN1CCN(c2nc(-c3cccc(NS(C)(=O)=O)c3)nc3ccccc23)CC1`, for which the Potency in [1] was > 11.4 µM (inactive); in assay [13], > 46 µM (inactive); in assay [5] it was > 46 µM (inactive). In addition, the results for the activity change, negative = inhibition in assay [2], in [17] and in assay [10] were 2.06% (inactive), 7.49% (inactive) and 4.29% (inactive), respectively. Also, the activity, negative = inhibition in [4] was -8.68% (inactive). Moreover, the Potency entry in [6], in assay [14] and in assay [16] was “inactive” in each case. Moreover, the result in assay [15] was inactive. The max response in assay [10] (setting [18]) stood at 7.68%; in assay [10] (setting [19]), 8.93%.
